Source: PubChem BioAssay (EPA / NIEHS)
Where “and” joins values, the source holds several entries; their conditions need not be identical. Equal values may be shown once. Records with an inconclusive call do not appear. Some compounds were tested as several samples or in several runs, with calls that do not always agree. Calls of active or inactive are those of the source. The calls were made as follows, unless noted: active = hit-call score of the fitted dose curve at least 0.9, where 1 is the maximum; inactive = score below 0.9.

Key:
[1] = ATG_M_06_TRANS: Attagene TRANS-FACTORIAL HepG2 Assay for M06 Transcription Factor (Internal Marker) (AID 2282983; active = hit-call score of the fitted dose curve at least 0.9, where 1 is the maximum); conditions: HepG2 Attagene TRANS M06 internal marker reporter
How it was run: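 After a 24 h chemical treatment of transfected HepG2, RNA underwent DNase I treatment, reverse transcription and reporter-specific PCR; labelled, HpaI-digested products were sized by capillary electrophoresis. Signal increase relative to DMSO defined activity.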

[2] = biological target: Transcriptional activator Myb (Homo sapiens) (UniProt P10242); experiment: ATG_Myb_CIS: Attagene CIS-FACTORIAL HepG2 Assay for human Myeloblastosis (Myb) Proto-Oncogene Transcription Factor (AID 2282986); conditions: HepG2 Attagene CIS-FACTORIAL Myb reporter transcription; actives raise or lower the signal
Chain of Transcriptional activator Myb (Homo sapiens) (P10242 whole entry, looked up): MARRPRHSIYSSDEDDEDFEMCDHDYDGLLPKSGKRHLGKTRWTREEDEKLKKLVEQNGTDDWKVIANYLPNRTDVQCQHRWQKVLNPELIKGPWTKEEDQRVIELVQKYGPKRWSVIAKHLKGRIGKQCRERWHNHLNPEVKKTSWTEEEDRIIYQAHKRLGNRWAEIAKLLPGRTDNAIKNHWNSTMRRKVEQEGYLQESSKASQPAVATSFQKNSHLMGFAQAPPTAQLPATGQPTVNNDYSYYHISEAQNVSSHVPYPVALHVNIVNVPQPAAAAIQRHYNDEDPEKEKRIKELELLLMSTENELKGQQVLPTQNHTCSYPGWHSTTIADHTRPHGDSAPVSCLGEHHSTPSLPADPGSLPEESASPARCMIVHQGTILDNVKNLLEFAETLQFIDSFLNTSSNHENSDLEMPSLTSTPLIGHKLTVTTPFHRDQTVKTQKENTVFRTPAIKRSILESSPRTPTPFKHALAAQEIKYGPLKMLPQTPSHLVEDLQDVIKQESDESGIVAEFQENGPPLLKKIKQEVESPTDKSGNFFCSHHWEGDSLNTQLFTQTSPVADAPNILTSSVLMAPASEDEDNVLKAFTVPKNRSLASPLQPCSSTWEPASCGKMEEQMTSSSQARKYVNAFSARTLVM
How it was run: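 HepG2, transient MRTU transfection (cis-element promoters, endogenous TF activity), 24 h compound exposure. Readout: reporter mRNA via RT-PCR, 6-FAM labeling, HpaI digest, capillary electrophoresis. Gain/loss fit vs DMSO.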

[3] = biological target: Nuclear respiratory factor 1 (Homo sapiens) (UniProt Q16656); experiment: ATG_NRF1_CIS: Attagene CIS-FACTORIAL HepG2 Assay for human Nuclear Respiratory Factor 1 (NRF1) Orphan Gene (AID 2282987); conditions: HepG2 NRF1 cis-element reporter, Attagene multiplex; actives raise or lower the signal
Chain of Nuclear respiratory factor 1 (Homo sapiens) (Q16656 whole entry, looked up): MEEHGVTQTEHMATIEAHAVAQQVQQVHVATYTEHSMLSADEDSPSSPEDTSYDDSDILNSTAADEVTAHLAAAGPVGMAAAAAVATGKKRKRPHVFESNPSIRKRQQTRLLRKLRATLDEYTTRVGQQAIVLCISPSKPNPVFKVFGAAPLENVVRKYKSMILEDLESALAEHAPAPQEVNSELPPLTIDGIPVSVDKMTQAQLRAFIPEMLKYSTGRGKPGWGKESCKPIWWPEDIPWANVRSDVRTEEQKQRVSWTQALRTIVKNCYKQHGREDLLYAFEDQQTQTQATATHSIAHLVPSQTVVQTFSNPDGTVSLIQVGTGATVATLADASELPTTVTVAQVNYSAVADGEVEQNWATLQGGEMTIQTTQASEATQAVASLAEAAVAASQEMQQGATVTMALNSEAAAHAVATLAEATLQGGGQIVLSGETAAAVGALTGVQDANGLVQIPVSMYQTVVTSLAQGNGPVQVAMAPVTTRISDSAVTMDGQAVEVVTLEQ
How it was run: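 Endogenous NRF1-driven reporter transcription measured in transiently transfected human HepG2 liver cells. Readout: reporter mRNA by RT-PCR and capillary electrophoresis with fluorescence detection, 24 h post-dosing. Gain or loss of signal fitted relative to DMSO baseline.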

[4] = biological target: Myc proto-oncogene protein (Homo sapiens) (UniProt P01106); experiment: ATG_Myc_CIS: Attagene CIS-FACTORIAL HepG2 Assay for human Myelocytomatosis (Myc) Proto-Oncogene Transcription Factor (AID 2282990); conditions: HepG2, Attagene cis-reporter transcription factor activity; actives raise or lower the signal
Chain of Myc proto-oncogene protein (Homo sapiens) (P01106 whole entry, looked up): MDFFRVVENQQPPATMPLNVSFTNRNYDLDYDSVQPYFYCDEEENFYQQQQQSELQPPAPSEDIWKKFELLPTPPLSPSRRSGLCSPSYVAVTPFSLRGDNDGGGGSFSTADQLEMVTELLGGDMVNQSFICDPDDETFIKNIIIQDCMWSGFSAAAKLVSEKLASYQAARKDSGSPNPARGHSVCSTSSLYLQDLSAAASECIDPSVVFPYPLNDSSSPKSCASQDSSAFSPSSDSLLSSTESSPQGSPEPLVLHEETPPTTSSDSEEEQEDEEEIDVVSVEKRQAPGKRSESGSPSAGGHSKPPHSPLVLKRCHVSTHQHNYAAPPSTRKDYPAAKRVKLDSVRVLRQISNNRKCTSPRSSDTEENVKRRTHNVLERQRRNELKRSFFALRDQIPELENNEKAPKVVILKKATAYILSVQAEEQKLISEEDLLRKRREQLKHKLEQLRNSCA
How it was run: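 Multiplexed cis-reporter transcription in HepG2 cells after 24 h chemical treatment. Reporter mRNA measured by RT-PCR and capillary electrophoresis fluorescence; activity fitted bidirectionally against DMSO control.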

[5] = ATG_NRF2_ARE_CIS: Attagene CIS-FACTORIAL HepG2 Assay for human Nuclear Factor Erythroid 2 Related Factor 2 (NFR2) response to Antioxidant Response Elements (ARE) (AID 2282992); conditions: HepG2 Attagene ARE/NRF2 reporter, transcription factor activity; actives raise or lower the signal
How it was run: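 Transient MRTU transfection of HepG2; 24 h compound exposure; TriZol RNA, RT with oligo(dT), PCR, 6-FAM primer extension, HpaI cut, CE. Bidirectional fit vs DMSO.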

[6] = ATG_Oct_MLP_CIS: Attagene CIS-FACTORIAL HepG2 Assay for human Octamer-Binding Transcription Factor (Oct) (AID 2282993); conditions: HepG2 Attagene cis-factorial Oct reporter, mRNA; actives raise or lower the signal
How it was run: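 HepG2 cells transiently transfected with cis-element-driven reporter transcription units (endogenous TF activity); 24 h compound exposure. Reporter mRNA quantified by RT-PCR, 6-FAM labelling, HpaI digestion and capillary electrophoresis; bidirectional fit versus DMSO baseline.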

[7] = biological target: Cellular tumor antigen p53 (Homo sapiens) (UniProt P04637); experiment: ATG_p53_CIS: Attagene CIS-FACTORIAL HepG2 Assay for human p53 Transcription Factor (AID 2282994); conditions: HepG2 p53 cis-element reporter, Attagene mRNA; actives raise or lower the signal
Chain of Cellular tumor antigen p53 (Homo sapiens) (P04637 whole entry, looked up): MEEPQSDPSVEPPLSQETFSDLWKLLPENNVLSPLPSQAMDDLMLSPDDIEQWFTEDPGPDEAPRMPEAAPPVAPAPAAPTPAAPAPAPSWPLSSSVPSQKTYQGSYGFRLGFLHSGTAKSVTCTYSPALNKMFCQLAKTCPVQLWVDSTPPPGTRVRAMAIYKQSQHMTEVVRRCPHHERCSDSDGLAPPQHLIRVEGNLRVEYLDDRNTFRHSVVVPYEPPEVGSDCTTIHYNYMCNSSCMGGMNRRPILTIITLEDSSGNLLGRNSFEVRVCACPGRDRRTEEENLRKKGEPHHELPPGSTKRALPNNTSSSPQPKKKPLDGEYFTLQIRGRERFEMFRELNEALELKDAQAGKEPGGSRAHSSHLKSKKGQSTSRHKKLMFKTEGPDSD
How it was run: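 HepG2, transient MRTU transfection (cis promoter elements, endogenous TFs); 24 h dosing; RNA isolation, RT-PCR, 6-FAM primer extension, HpaI digest, CE fluorescence; bidirectional fit vs DMSO.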

[8] = BSK_3C_TissueFactor: BioMAP Diversity Plus: 3C Assay for Tissue Factor Biomarker Activity (AID 2282997); conditions: BioMAP 3C HUVEC, tissue factor biomarker readout; actives raise or lower the signal
How it was run: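 Human vascular primary cells (umbilical vein endothelium) received test chemical; Tissue Factor was determined by ELISA at 24 h, and both gain and loss of signal versus DMSO were fitted.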

[9] = BSK_3C_uPAR: BioMAP Diversity Plus: 3C Assay for Urokinase-type plasminogen activator receptor (uPAR) Biomarker Activity (AID 2282998); conditions: BioMAP 3C HUVEC, uPAR biomarker ELISA; actives raise or lower the signal
How it was run: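 Primary human umbilical vein endothelial cells, 3C system; surface uPAR measured by ELISA 24 h after dosing. Cytotoxicity via SRB total protein in parallel cultures; bidirectional fit against DMSO.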

[10] = BSK_3C_VCAM1: BioMAP Diversity Plus: 3C Assay for Vascular cell adhesion molecule 1 (VCAM1) Biomarker Activity (AID 2282999); conditions: BioMAP 3C HUVEC, VCAM1 ELISA, cytokine-stimulated; actives raise or lower the signal
How it was run: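 Human umbilical vein endothelial cells were dosed with compound for 24 h, after which cell-surface VCAM-1 was quantified by ELISA. Bidirectional curve fitting used DMSO as negative control and activity baseline.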

[11] = BSK_4H_Eotaxin3: BioMAP Diversity Plus: 4H Assay for Eotaxin 3 Biomarker Activity (AID 2283000); conditions: primary human endothelial cells (HUVEC); actives raise or lower the signal
How it was run: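 Readout is Eotaxin-3 (CCL26) level by ELISA in primary human umbilical vein endothelial cells harvested 24 h after chemical exposure; activity fitted in both directions against DMSO control.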

[12] = biological target: Glucocorticoid receptor (Homo sapiens) (UniProt P04150); experiment: ATG_GR_TRANS: Attagene TRANS-FACTORIAL HepG2 Assay for human Glucocorticoid Receptor (GR) (AID 2282978; active = hit-call score of the fitted dose curve at least 0.9, where 1 is the maximum;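 also: activators score as hits since higher reporter transcript over DMSO is fitted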); conditions: HepG2 Attagene TRANS GR reporter, mRNA transcription
Chain of Glucocorticoid receptor (Homo sapiens) (P04150 whole entry, looked up, the tested form may be a part): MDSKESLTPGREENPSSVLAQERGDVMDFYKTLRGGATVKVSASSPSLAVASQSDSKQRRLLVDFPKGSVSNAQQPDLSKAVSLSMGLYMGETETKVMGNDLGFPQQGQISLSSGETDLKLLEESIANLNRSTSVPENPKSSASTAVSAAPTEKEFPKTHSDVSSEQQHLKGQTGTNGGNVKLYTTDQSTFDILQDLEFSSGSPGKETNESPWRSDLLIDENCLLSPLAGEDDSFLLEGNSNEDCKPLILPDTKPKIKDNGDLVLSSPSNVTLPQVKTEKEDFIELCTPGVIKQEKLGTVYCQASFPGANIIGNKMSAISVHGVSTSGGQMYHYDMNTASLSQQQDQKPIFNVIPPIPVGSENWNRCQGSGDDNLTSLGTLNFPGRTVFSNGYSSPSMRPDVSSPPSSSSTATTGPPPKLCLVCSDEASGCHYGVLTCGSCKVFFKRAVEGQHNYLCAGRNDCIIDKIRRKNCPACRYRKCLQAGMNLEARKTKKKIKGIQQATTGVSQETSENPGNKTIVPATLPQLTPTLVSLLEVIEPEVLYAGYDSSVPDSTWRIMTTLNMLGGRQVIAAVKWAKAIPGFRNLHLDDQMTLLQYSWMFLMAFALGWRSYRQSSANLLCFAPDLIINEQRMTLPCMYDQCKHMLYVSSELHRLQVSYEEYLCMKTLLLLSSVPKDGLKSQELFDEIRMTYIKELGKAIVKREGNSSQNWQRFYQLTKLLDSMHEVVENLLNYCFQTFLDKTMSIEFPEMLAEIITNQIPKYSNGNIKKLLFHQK
How it was run: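 Transient MRTU transfection of HepG2 (GAL4-UAS reporters, exogenous NR-GAL4 chimeras), 24 h dosing. Readout: reporter transcript via RT-PCR + capillary electrophoresis fluorescence. Positive direction vs DMSO baseline.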

[13] = biological target: Hepatocyte nuclear factor 4-alpha (Homo sapiens) (UniProt P41235); experiment: ATG_HNF4a_TRANS: Attagene TRANS-FACTORIAL HepG2 Assay for human Hepatocyte Nuclear Factor 4 alpha (HNF4a) (AID 2282982; active = hit-call score of the fitted dose curve at least 0.9, where 1 is the maximum); conditions: HepG2 HNF4a transactivation reporter, mRNA readout
Chain of Hepatocyte nuclear factor 4-alpha (Homo sapiens) (P41235 whole entry, looked up, the tested form may be a part): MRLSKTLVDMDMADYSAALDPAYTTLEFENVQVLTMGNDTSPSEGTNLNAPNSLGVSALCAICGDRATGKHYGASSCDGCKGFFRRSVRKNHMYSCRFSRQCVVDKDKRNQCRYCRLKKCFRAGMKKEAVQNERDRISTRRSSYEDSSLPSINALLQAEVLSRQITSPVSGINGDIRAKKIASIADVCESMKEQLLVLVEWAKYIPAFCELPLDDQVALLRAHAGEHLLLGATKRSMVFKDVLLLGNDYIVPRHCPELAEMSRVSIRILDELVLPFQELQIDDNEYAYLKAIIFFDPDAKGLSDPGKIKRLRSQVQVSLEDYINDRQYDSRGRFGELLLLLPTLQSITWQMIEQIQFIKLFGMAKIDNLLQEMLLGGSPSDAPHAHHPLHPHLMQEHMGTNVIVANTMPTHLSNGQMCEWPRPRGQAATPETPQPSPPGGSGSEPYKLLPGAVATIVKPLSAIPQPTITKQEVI
How it was run: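 HepG2 cells transiently transfected with multiplexed GAL4-UAS reporter units responsive to chimeric NR-GAL4 proteins; compound exposure 24 h. Reporter mRNA quantified by RT-PCR, 6-FAM labelling, HpaI digestion and capillary electrophoresis; gain of signal versus DMSO baseline.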

[14] = ATG_NF_kB_CIS: Attagene CIS-FACTORIAL HepG2 Assay for human Nuclear Factor Kappa B (NF-kB) (AID 2282991); conditions: HepG2 Attagene cis-factorial NF-kB reporter mRNA; actives raise or lower the signal
How it was run: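 Read-out: reporter transcript levels quantified by RT-PCR plus capillary electrophoresis of 6-FAM-labelled, HpaI-cut fragments. Transfected HepG2 cells, 24 h compound exposure, endogenous NF-kB-driven cis element; gain or loss scored versus DMSO.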

[15] = ATG_M_32_TRANS: Attagene TRANS-FACTORIAL HepG2 Assay for M32 Transcription Factor (Internal Marker) (AID 2282984; active = hit-call score of the fitted dose curve at least 0.9, where 1 is the maximum;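 also: transcript level of a background control reporter unit measured by RT-PCR and capillary electrophoresis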); conditions: HepG2 Attagene TRANS M32 internal marker reporter
How it was run: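 HepG2 cells transiently transfected with multiple GAL4-UAS reporter transcription units, dosed for 24 hours; reporter mRNA quantified by RT-PCR, 6-FAM primer extension, HpaI digestion and capillary electrophoresis. Gain-of-signal fitted versus DMSO baseline; internal background-control marker.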

[16] = ATG_NFI_CIS: Attagene CIS-FACTORIAL HepG2 Assay for human Nuclear Factor I (NFI) (AID 2282989); conditions: HepG2 cis-regulatory reporter, NFI response element transcription; actives raise or lower the signal
How it was run: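 Endogenous TF activity in HepG2 cells transiently transfected with cis-element-driven multiplexed reporter units, read 24 h after dosing. Reporter mRNA quantified by RT-PCR, 6-FAM labelling, HpaI digestion and capillary electrophoresis; bidirectional fit versus DMSO.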

[17] = biological target: Bile acid receptor (Homo sapiens) (UniProt Q96RI1); experiment: ATG_FXR_TRANS: Attagene TRANS-FACTORIAL HepG2 Assay for Farnesoid X Receptor (FXR) (AID 2282979; active = hit-call score of the fitted dose curve at least 0.9, where 1 is the maximum;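 also: hits raise reporter mRNA above DMSO so AC50 marks FXR activation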); conditions: HepG2 Attagene TRANS FXR-GAL4 reporter transcription
Chain of Bile acid receptor (Homo sapiens) (Q96RI1 whole entry, looked up, the tested form may be a part): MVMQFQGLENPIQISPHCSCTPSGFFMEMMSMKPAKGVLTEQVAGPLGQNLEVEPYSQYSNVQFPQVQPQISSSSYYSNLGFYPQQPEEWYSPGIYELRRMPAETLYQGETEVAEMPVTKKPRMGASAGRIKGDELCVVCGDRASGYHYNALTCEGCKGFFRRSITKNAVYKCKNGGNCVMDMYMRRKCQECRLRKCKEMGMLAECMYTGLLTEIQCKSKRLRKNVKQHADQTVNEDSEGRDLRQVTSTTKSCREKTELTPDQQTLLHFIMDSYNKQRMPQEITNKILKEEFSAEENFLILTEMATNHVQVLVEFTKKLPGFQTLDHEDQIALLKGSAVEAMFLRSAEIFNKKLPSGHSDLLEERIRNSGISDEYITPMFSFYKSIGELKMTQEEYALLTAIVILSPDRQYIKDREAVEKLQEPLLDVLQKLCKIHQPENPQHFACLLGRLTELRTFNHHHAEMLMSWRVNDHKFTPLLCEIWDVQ
How it was run: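 Read-out: fluorescent reporter transcripts quantified by capillary electrophoresis after RT-PCR of total RNA. Source cells were HepG2 transiently carrying chimeric NR-GAL4 plus GAL4-UAS reporter units, dosed 24 h. Activity fitted upward relative to DMSO baseline.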

[18] = biological target: Oxysterols receptor LXR-beta (Homo sapiens) (UniProt P55055); experiment: ATG_LXRb_TRANS: Attagene TRANS-FACTORIAL HepG2 Assay for human Liver X Receptor beta (LXRb) (AID 2282981; active = hit-call score of the fitted dose curve at least 0.9, where 1 is the maximum); conditions: HepG2 Attagene TRANS GAL4-LXRb reporter, mRNA
Chain of Oxysterols receptor LXR-beta (Homo sapiens) (P55055 whole entry, looked up, the tested form may be a part): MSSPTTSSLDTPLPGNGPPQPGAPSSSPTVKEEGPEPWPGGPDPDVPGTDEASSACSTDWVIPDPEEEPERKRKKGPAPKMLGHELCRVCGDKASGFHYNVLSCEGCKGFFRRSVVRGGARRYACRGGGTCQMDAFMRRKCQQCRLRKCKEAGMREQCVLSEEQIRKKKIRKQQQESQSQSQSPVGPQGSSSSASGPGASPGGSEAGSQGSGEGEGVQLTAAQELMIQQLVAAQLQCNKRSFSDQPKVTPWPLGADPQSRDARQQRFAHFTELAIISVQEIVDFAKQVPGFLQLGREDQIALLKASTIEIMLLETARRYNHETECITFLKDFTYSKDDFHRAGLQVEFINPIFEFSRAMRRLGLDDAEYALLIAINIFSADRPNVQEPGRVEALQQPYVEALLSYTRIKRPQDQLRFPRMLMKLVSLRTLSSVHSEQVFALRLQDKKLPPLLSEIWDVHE
How it was run: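 HepG2 cells transiently transfected with multiple reporter transcription units carrying chimeric NR-Gal4 proteins acting on GAL4-UAS reporters; compound exposure 24 h. Reporter mRNA quantified by RT-PCR, 6-FAM labelling, HpaI digestion and capillary electrophoresis; gain of signal versus DMSO.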

[19] = biological target: Nuclear receptor subfamily 4 group A member 2 (Homo sapiens) (UniProt P43354); experiment: ATG_NURR1_TRANS: Attagene TRANS-FACTORIAL HepG2 Assay for human Nuclear Receptor Related Protein 1 (NURR1) (AID 2282985; active = hit-call score of the fitted dose curve at least 0.9, where 1 is the maximum); conditions: HepG2 Attagene TRANS reporter, mRNA readout
Chain of Nuclear receptor subfamily 4 group A member 2 (Homo sapiens) (P43354 whole entry, looked up, the tested form may be a part): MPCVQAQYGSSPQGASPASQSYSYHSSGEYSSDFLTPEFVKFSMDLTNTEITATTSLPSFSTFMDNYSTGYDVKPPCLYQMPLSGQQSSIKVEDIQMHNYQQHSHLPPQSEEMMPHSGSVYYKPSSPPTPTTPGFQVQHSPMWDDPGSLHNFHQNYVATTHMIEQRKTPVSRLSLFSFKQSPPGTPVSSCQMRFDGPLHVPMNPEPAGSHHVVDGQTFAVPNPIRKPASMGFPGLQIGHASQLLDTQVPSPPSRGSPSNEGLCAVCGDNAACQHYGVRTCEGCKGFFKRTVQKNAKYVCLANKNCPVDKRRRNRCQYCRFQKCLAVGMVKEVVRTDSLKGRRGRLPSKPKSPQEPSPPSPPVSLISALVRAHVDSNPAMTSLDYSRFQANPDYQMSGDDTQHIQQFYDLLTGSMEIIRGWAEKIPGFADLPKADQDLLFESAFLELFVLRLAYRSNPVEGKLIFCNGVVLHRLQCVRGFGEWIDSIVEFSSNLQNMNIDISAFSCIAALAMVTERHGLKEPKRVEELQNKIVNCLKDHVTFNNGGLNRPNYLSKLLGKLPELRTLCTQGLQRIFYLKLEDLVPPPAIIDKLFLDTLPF
How it was run: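 HepG2 cells transiently transfected with GAL4-UAS reporter units and chimeric NR-Gal4 constructs; chemical exposure 24 h. Reporter mRNA quantified by RT-PCR, fluorescent labelling and capillary electrophoresis; gain of signal fitted relative to DMSO baseline.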

Measured: AC50

CCCCC(CC)COC(=O)CCCCC(=O)OCc1ccccc1 (configuration not stated)
not listed: [12] | [13] | [14] | [15] | [16] | [17] | [18] | [19]
inactive: all other assays above

COc1ccc([N+](=O)[O-])cc1N
not listed: [1] | [15] | [16] | [17] | [18] | [19]
inactive: all other assays above

CCCCCCCCC(=O)O
not listed: [12] | [14] | [17] | [18] | [19]
inactive: all other assays above

COCC(C)OCC(C)O (configuration not stated)
not listed: [12] | [15] | [18] | [19]
inactive: all other assays above

CCC(C)(C)C1CCC(O)CC1 (configuration not stated)
not listed: [12] | [16] | [17] | [19]
inactive: all other assays above

C#C[C@]1(O)CC[C@H]2[C@@H]3CCC4=CC(=O)CC[C@@H]4[C@H]3CC[C@@]21C
inactive: [12] | [1] | [19] | [2] | [3] | [4] | [14] | [5] | [6] | [7] | [10] | [11]
active: [5] 100 µM and 79.6 µM | [8] 15.3 µM | [9] 5.42 µM

C[C@@H]1C[C@H]2[C@@H]3CCC4=CC(=O)C=C[C@]4(C)[C@@]3(F)[C@@H](O)C[C@]2(C)[C@@]1(O)C(=O)COP(=O)(O)O
active: [11] 8.66 µM
inactive: [1] | [15] | [2] | [3] | [4] | [14] | [5] | [6] | [7] | [8] | [9] | [10] | [11]
